The results in this text go back to PubChem BioAssay AID489025 (Southern Research Specialized Biocontainment Screening …, 2010).

Hit rate of the full screen: of about 2,300 compounds, about 790 (34%) were called active. Some of the results follow. Potency and affinity values are given separately. Values without a mark were called inactive. The rule behind the calls is not given here.

As usually defined, the viability is a read-out of living cells in per cent, often relative to untreated cells.

A short description of the test: THP-1 cell cytotoxicity, dose response, cytotoxicity control for non-replicating M. tuberculosis project (AID 489025). The following applies: THP-1 cell viability; series mostly up to 40 µM; viability: at the top concentration.
On to `Cc1[nH][nH]c(=O)c1C(c1ccc(-c2ccc(F)cc2)o1)c1c(C)[nH][nH]c1=O`, for which the “viability” value was 96.8%.
The result for `CC(C)(C)OC(=O)NCCC(=O)Oc1ccc2ccc(=O)oc2c1` reads 89.2%; that for `Cc1noc(C)c1COc1ccc(C(=O)Nc2ccccn2)cc1`, 91.7%.
Turning to `COCCn1c(C)cc(C(=O)COC(=O)c2ccc([N+](=O)[O-])o2)c1C`, the “viability” value was 118%.
Take `O=C(Nc1ccccc1F)c1ccc(CSc2ccccc2)o1`: the “viability” value is 89.5%.
`Cc1ccc(C)c(-c2nnc(NC(=O)COc3ccccc3)o2)c1`: the “viability” value is 77.5%.
With `Cc1cc(C)c(C(=O)COC(=O)c2ccc([N+](=O)[O-])o2)cc1C`, the “viability” value is 115%.
Regarding `Cc1ccc(C)c(-c2nnc(NC(=O)C3=COCCO3)o2)c1`, the “viability” value was 83%.
Consider `O=C1NN(c2ccccc2)C(=O)/C1=C/c1ccc(Sc2ccc(Cl)cc2)o1`, for which the “viability” value was 79%.
For `COc1ccc(-c2nnn(Cc3ccccc3)n2)cc1`, the “viability” value was 103%.
For the compound `NC(=O)c1cccnc1Nc1cccc(F)c1`, the “viability” value was 104%.
As to `COCCCC1CCN(Cc2nc(-c3ccccc3)no2)CC1`, the “viability” value was 104%.
Consider `CCCCNC(=O)COC(=O)c1cc(Br)ccc1Cl`, for which the “viability” value was 118%.
Consider `CC1COC(=O)C(NNc2ccc(Cl)c(Cl)c2)=N1` (centres undefined), for which the “viability” value is 115%.
The same measure for `S=c1c2c(nc3nc[nH]n13)CCC2`: 102%; for `O=C(Cc1ccc(Cl)cc1)OCC(=O)c1ccc[nH]1`: 111%; for `Cc1cccc(OC(=O)c2sc3ncn(C)c(=O)c3c2C)c1`: 84.2%.
Turning to `O=C(c1ccc([N+](=O)[O-])o1)N1CCN(Cc2ccccc2)CC1`, the “viability” value is 78.6%.
With `Cc1ccccc1NC(=O)c1nc[nH]c1C(=O)NCc1ccccc1`, the “viability” value is 91.3%.
`O=[N+]([O-])c1ccc(CN2CCN(c3ccc(Cl)cc3)CC2)o1`: the “viability” value is 108%.
`Cc1cccc(CC(=O)NCC2CCCCC2)c1`: the “viability” value is 110%.
Regarding `COc1ccc2c(c1)C(=C(C#N)C#N)C(=O)N2CCc1ccccc1`, the “viability” value was 91.1%.
Regarding `CSc1nc2ccc(NC(=O)C3CC(=O)N(Cc4ccccc4)C3)cc2s1` (centres undefined), the “viability” value was 107%.
Turning to `CCc1ccc(OCC(=O)c2c(O)c3ccccc3oc2=O)cc1`, the “viability” value was 116%.
Consider `O=C(CCC1CCCCC1)NCc1cccs1`, for which the “viability” value is 105%.
Consider `CCCn1nnc(NC(=O)COc2ccc(CC)cc2)n1`, for which the “viability” value is 109%.
The result for `COc1cc(/C=N/Nc2ccc(Cl)c(C(=O)O)c2)ccc1OC(=O)c1cccs1` reads 116%; that for `COc1ccc(-c2nc(C=O)cs2)cc1`, 78%.
Regarding `Cc1cc(Br)ccc1OCCCCN1CCC(C)CC1`, the “viability” value was 81%.
As to `CCOC(=O)COc1cc([N+](=O)[O-])cc2cccnc12`, the “viability” value was 115%.
The result for `CCOC(=O)COc1ccc2c3c(c(=O)oc2c1C)CCC3` reads 112%.
`O=C(NCc1ccco1)c1nc2ccccc2s1`: the “viability” value is 98.7%.
`O=Cc1c(NCc2ccco2)nc2ccccn2c1=O`: the “viability” value was 90.6%.
`O=C(c1nnc(-c2ccc(Cl)cc2)o1)C1CCCC1`: the “viability” value is 106%.
On to `CC1(c2nnc(Cc3ccccc3)o2)CC(c2ccccc2[N+](=O)[O-])=NO1` (centres undefined), for which the “viability” value was 96.1%.
The same measure for `CCc1nnc(N/N=C/c2ccc(-c3ccc([N+](=O)[O-])cc3)o2)n1N`: 110%.
Turning to `COC(=O)c1cccc(NC(=O)COc2cccc([N+](=O)[O-])c2)c1`, the “viability” value is 109%.
Take `O=C(CCNc1cccc(F)c1)c1cccc([N+](=O)[O-])c1`: the “viability” value is 110%.
The result for `CCCCCCCC(=O)N/N=C/c1ccc([N+](=O)[O-])o1` reads 106%; that for `CC1Cc2ccccc2N1C(=O)COC(=O)c1ccc(Cl)nc1` (centres undefined), 84.6%.
As for `O=C(COC(=O)c1ccc(Br)o1)NCCCc1ccccc1`, the “viability” value was 117%.
In the case of `COC(=O)CCSCc1cn2cc(Cl)ccc2n1`, the “viability” value is 111%.
For `CCC1CCc2sc(C(=O)NNC(=O)c3ccncc3)cc2C1` (centres undefined), the “viability” value was 90.1%.
On to `Cc1ccc(NCCC(=O)c2cccs2)cc1C`, for which the “viability” value is 109%.
Take `COc1ccc(N=N/C(=C\O)C(=O)c2cccs2)cc1`: the “viability” value was 95.2%.
The result for `Sc1oc(-c2ccccc2)cc1C=Nc1ccccc1` reads 87.7%.
`CCOC(=O)COc1ccc(C2CC(C)=NN2c2ccccc2)cc1` (centres undefined): the “viability” value is 99.1%.
Consider `COc1ccc(C2=NOC(COC(=O)c3ccc4ccccc4n3)C2)cc1` (centres undefined), for which the “viability” value was 95.7%.
As to `CCCCOc1ccc(NC(=O)CN2CCN(Cc3ccccc3)CC2)cc1`, the “viability” value was 101%.
As for `O=C(COC(=O)C1CC2C=CC1C2)Nc1ccccc1` (centres undefined), the “viability” value is 95.1%.
Regarding `Cc1cc(C)n2[nH]c(=O)c(N=Nc3cccc(C(F)(F)F)c3)c2n1`, the “viability” value is 88.8%.
For `CCOC(=O)/C=C1\Nc2ccccc2OC1=O`, the “viability” value was 92.2%.
For the compound `Clc1ccc(OCCCCN2CCc3ccccc3C2)cc1`, the “viability” value was 92%.
On to `Cn1c(SCCOc2cccc(Cl)c2)nnc1-c1ccncc1`, for which the “viability” value is 96.3%.
The same measure for `O=C(COC(=O)CCc1c[nH]c2ccccc12)Nc1cc([N+](=O)[O-])ccc1Cl`: 76.8%; for `O=C(CCCSc1nc2ccccc2s1)NCc1ccco1`: 102%.
Consider `O=C(O)c1ccc(CN2C(=O)CSC2=S)cc1`, for which the “viability” value is 102%.
For the compound `c1ccc(Cn2c(SCCN3CCOCC3)nnc2-c2cccnc2)cc1`, the “viability” value is 99.7%.
As to `COc1ccc(CN=C2NN=C(c3ccc(Cl)cc3)CS2)cc1`, the “viability” value was 79.2%.
On to `O=C(O)CCCCCN1C(=O)CSC1=S`, for which the “viability” value was 99.2%.
For the compound `CCOc1ccc(OCC(=O)Nc2nccs2)cc1`, the “viability” value was 91%.
Turning to `COc1ccc(NC(=O)Nc2ccc(O)c3ccccc23)cc1`, the “viability” value was 88.4%.
As to `CCOc1ccc2ccccc2c1/C=N/NC(=O)c1ccncc1`, the “viability” value is 125%.
For the compound `O=C(CCSc1ccc(Cl)cc1)Nc1cccnc1`, the “viability” value is 85.8%.
Take `COc1ccc(C(=O)OCn2nnc3ccccc3c2=O)cc1`: the “viability” value was 97.7%.
`Cc1ccc(C(=O)N/N=C/c2cccc3ccccc23)cn1`: the “viability” value is 82.5%.
As to `CCOC(=O)C1CCN(CCCSc2ccc(Cl)cc2)CC1`, the “viability” value is 109%.
The result for `O=C(CCc1ccccc1)NC1C2CC3CC(C2)CC1C3` (centres undefined) reads 75.9%.
As for `C/C(=N\NC(=O)c1cccc(Cl)c1)C1C(=O)c2ccccc2C1=O`, the “viability” value is 73.1%.
For the compound `C/C(=N\NC(=O)c1ccncc1)c1cc2ccccc2oc1=O`, the “viability” value is 132%.
The same measure for `C/C(=N/NC(=O)c1cccc(C)c1)c1c(O)cc(C)oc1=O`: 93%.
The same measure for `Cc1ccccc1C(=O)NN1CC(C(=O)OCc2ccc(Cl)c(Cl)c2)CC1=O` (centres undefined): 107%.
With `CSc1ccccc1C(=O)NCc1ccc(S(N)(=O)=O)cc1`, the “viability” value was 119%.
The result for `O=C(COc1ccc(Cl)cc1)OCC(=O)N1CCCc2ccccc21` reads 103%; that for `CNC(=O)c1[nH]cnc1C(=O)Nc1ccc(Cl)cc1`, 113%; that for `O=C(Nc1cccnc1)c1cc(Cl)ccc1Cl`, 113%.
Consider `CN1/C(=C\C(=O)COC(=O)C2COc3ccccc3O2)C(C)(C)c2ccccc21` (centres undefined), for which the “viability” value is 89%.
Consider `CN1/C(=C\C(=O)COC(=O)c2ccc([N+](=O)[O-])o2)C(C)(C)c2ccccc21`, for which the “viability” value was 112%.
Consider `O=C(NCc1ccc(F)cc1)c1cnccn1`, for which the “viability” value was 92.3%.
In the case of `O=C(OCC(=O)C12CC3CC(CC(C3)C1)C2)c1ccccn1`, the “viability” value was 102%.
For the compound `NNC(=O)CNC(=O)C12CC3CC(CC(C3)C1)C2`, the “viability” value is 96.7%.
For the compound `CC(C)c1ccc(OCC(=O)NNC(=O)c2cnccn2)cc1`, the “viability” value was 122%.
On to `O=C(Oc1cccnc1)c1ccc(Cl)c(Cl)c1`, for which the “viability” value is 103%.
As for `O=C(OCc1ccc(Cl)c(Cl)c1)c1ccccn1`, the “viability” value was 103%.
The same measure for `Nc1c(C(=O)NC2CCCCC2)nsc1C(=O)OCC(=O)NC1CCCCC1`: 77.8%; for `COC(=O)COc1ccc(S(=O)(=O)NCc2ccc3c(c2)OCO3)cc1`: 125%.
Consider `COC(=O)CCCC(=O)N1CCCC(C(=O)c2ccc(-c3ccccc3)cc2)C1` (centres undefined), for which the “viability” value was 111%.
For the compound `N#Cc1ccc(CSc2nnc(-c3cccnc3)o2)cc1`, the “viability” value was 95.3%.
As to `O=C(COC(=O)CCC(=O)c1ccc(F)cc1)Nc1ccccc1`, the “viability” value was 116%.
